Most compounds without a hit are left out; they make up all but 1.2% or so of the library.
Avidin bead fluor: green autofluorescence of compounds with avidin beads – biophysical, 488/530 nm, flow cytometry, artefact control, profiling panel; compound fluorescence 488/530 nm; hits give high values; fluorescence (KMESF) at 10 µM; 220,000 compounds, 0.38% hits; in the data active = fluorescence above about 47
RGS8-Gao reg: RGS8-Galphao binding modulators, primary screen, biochemical, multiplexed bead flow cytometry. 220,000 compounds, 0.34% hits. response (percent of control binding), % at 10 µM. actives lie on both sides; in the data active = response below about 60% or above about 140%; inactive = in between;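 also: Galphao activated as the GDP aluminium fluoride complex binding bead-coupled RGS8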
RGS4-Gao reg: modulators of RGS4 binding to Galphao, primary screen, biochemical, multiplexed bead flow cytometry. actives lie on both sides. Guanine nucleotide-binding protein G(o) subunit alpha (Homo sapiens), P09471. binding response (% of control), % at 10 µM. 220,000 compounds, 0.33% hits; in the data active = binding response below about 49% or above about 150%; inactive = in between;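 also: fluorescent Galphao activated with aluminum fluoride binding bead-coupled RGS4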
GSH bead fluor: compound fluorescence on glutathione beads, profiling panel, artefact control, biophysical, 488/530 nm, flow cytometry | GSH beads flow cytometry, compound fluorescence 488/530 nm; hits give high values | fluorescence (KMESF) at 10 µM | 190,000 compounds, 0.25% hits | AID 1776, 2009; in the data active = fluorescence above about 89;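 also: glutathione beads carrying GST-tagged Bcl family fusion proteins plus one bare bead set; values are compound well signal with DMSO vehicle wells as background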
RGS16-Gao: modulators of RGS16 binding to Galphao, primary screen, biochemical, human proteins, multiplexed bead flow cytometry; Regulator of G-protein signaling 16 (Homo sapiens) + Guanine nucleotide-binding protein …; bead-based flow cytometry RGS16-Galphao binding, fluorescence; actives lie on both sides; binding response (% of control), % at 10 µM; 220,000 compounds, 0.38% hits; AID 1441, 2008;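 also: Galphao activated by GDP with aluminum fluoride before binding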
Target sequence (O15492 whole entry, looked up): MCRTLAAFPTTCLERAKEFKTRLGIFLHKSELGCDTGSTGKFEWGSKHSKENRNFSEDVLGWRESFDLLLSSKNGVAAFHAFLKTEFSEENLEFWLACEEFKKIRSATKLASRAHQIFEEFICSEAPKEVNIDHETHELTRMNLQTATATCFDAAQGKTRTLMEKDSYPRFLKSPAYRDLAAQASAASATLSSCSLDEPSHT
Target sequence (P09471 whole entry, looked up): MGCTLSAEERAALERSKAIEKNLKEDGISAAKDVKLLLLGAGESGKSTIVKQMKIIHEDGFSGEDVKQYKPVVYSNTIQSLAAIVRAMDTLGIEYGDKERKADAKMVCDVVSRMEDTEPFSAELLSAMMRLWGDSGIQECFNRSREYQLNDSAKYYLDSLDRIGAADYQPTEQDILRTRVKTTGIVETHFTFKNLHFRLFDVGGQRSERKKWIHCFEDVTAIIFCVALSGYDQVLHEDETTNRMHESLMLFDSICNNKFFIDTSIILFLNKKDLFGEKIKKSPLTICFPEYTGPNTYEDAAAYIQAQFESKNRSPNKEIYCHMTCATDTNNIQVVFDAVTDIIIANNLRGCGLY
RGS7-Gao: RGS7-Galphao binding modulators, primary screen, biochemical, multiplexed bead flow cytometry. Guanine nucleotide-binding protein G(o) subunit alpha (Homo sapiens), P09471. actives lie on both sides. binding response (% of control), % at 10 µM. 220,000 compounds, 0.35% hits. AID 1439, 2008; in the data active = binding response below about 49% or above about 150%;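 also: fluorescent Galphao held in activated GDP-AlF4 state binding bead-coupled RGS7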
RGS4-Gao HTS: modulators of RGS–Galpha-o binding, primary screen, biochemical, multiplexed beads, flow cytometry, RGS4/7/8/16/19 | multiplexed bead flow cytometry | RGS4–Galpha-o binding response, % at 10 µM | shares compounds with RGS16-Gao | AID 1504, 2009 | 1,600 compounds, 99% hits;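 also: fluorescently labeled Galpha-o bound to GDP with aluminium fluoride binding biotinylated RGS beads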
Avidin counter: disruption of biotin probe capture by avidin, counter-screen for RGS protein interaction modulators, biochemical, flow cytometry, bead-based; shares compounds with RGS16-Gao; streptavidin beads, fluorescein-biotin binding; inhibition, % at 10 µM; 1,700 tested, under 10 active; AID 1783, 2009;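 active = inhibition above 50%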;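 also: median green fluorescence of gated singlet beads compared with DMSO control wells; 0% = DMSO wells and 100% = complete loss of bead fluorescence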
RGS8-Gao confirm: RGS8-Galphao binding modulators, confirmation, biochemical, multiplexed bead flow cytometry, single concentration. shares compounds with RGS16-Gao. bead-based flow cytometry RGS8-Galphao binding, fluorescence; actives lie on both sides. binding response (% of control), % at 10 µM. 1,700 compounds, 3% hits; in the data active = binding response below about 72% or above about 130%; inactive = in between;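 also: Galphao activated as GDP AlF4 complex before binding bead RGS8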
RGS7-Gao confirm: RGS7-Galphao binding modulators, confirmation, biochemical, multiplexed bead flow cytometry, single concentration. shares compounds with RGS16-Gao. bead-based flow cytometry RGS7-Galphao binding; actives lie on both sides. response (percent of control binding), % at 10 µM. 1,700 compounds, 7.8% hits. AID 1837, 2009; in the data active = response below about 75% or above about 130%; inactive = in between;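 also: fluorescent Galphao activated with GDP and aluminum fluoride binding bead-coupled RGS7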
RGS16-Gao conf: modulators of RGS16-Galphao protein binding, confirmation, biochemical, single concentration, multiplexed bead flow cytometry; shares compounds with RGS16-Gao; bead-based flow cytometry; actives lie on both sides; response (% of control binding), % at 10 µM; 1,700 compounds, 4% hits; AID 1838, 2009; in the data active = response below about 74% or above about 130%; inactive = in between;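 also: Galphao activated as the GDP aluminium fluoride complex binding bead-coupled RGS16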
RGS4-Gao confirm: modulators of RGS4-Galphao protein binding, confirmation, biochemical, single concentration, multiplexed bead flow cytometry | shares compounds with RGS16-Gao | actives lie on both sides | binding response (% of control), % at 10 µM | 1,700 compounds, 4% hits; in the data active = binding response below about 74% or above about 130%; inactive = in between
RGS19-Gao conf: regulators of RGS19-Galphao binding, confirmation, biochemical, single point, multiplexed bead flow cytometry; shares compounds with RGS16-Gao; bead-based flow cytometry RGS19-Galphao binding; actives lie on both sides; response (percent of control binding), % at 10 µM; 1,700 compounds, 5% hits; in the data active = response below about 50% or above about 160%; inactive = in between;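 also: 100% = no compound control and 0% = blank background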
* = called active by the depositor; u = inconclusive; x = no result given; [ ] = dose if it differs, or a comment. Unless noted, no rule for the calls is given here.

SMILES | Avidin bead fluor | RGS8-Gao reg | RGS4-Gao reg | GSH bead fluor | RGS16-Gao | RGS7-Gao | RGS4-Gao HTS | Avidin counter | RGS8-Gao confirm | RGS7-Gao confirm | RGS16-Gao conf | RGS4-Gao confirm | RGS19-Gao conf
COc1ccc(NC(=O)CC2SC(=N)N(c3ccccc3)C2=O)c(OC)c1 (stereo unspecified) | -1 | 8.2* | 4.8* | 16 | -5.4* | 4.1* | x | -3 | 99 | 90 | 96 | 96 | 96
COc1ccccc1-n1c(SCC(N)=O)nnc1-c1ccc(S(=O)(=O)N2CCCCC2)cc1 | 4 | 100 | 97 | 29 | 97 | 98 | x | x | x | x | x | x | x
c1ccc2c(-c3nc4ncccc4o3)cccc2c1 | 10 | 103 | 97 | 12 | 99 | 97 | x | x | x | x | x | x | x
Cc1ccnc(NC(c2ccccn2)c2c(C)[nH]c3ccccc23)c1 (stereo unspecified) | 10 | 101 | 100 | 11 | 101 | 106 | x | x | x | x | x | x | x
CCOC(=O)c1c(NC(=O)Cn2cnc([N+](=O)[O-])n2)sc2c1CCCC2 | 9 | 99 | 98 | 11 | 91 | 103 | x | x | x | x | x | x | x
COC(=O)c1[nH]c2cccc(OC)c2c1NC(=O)CCN1CCC(C)CC1 | 33 | 101 | 100 | 22 | 101 | 100 | x | x | x | x | x | x | x
CN(C)S(=O)(=O)c1ccc(Cl)c(NC(=O)CN2C(=O)NC(C)(C3CC3)C2=O)c1 (stereo unspecified) | x | 97 | 98 | x | 99 | u | x | x | x | x | x | x | x
CCOc1ccc(NC(=O)CC2C(=O)N(c3ccccc3)C(=O)N2Cc2ccccn2)cc1 (stereo unspecified) | 6 | 144*[activator] | 135 | 38 | 378 | 125 | 135* | 4 | 100 | 101 | 98 | 100 | 71
CCOC(=O)C1CCCN(C(=O)c2cc(-c3ccc(F)cc3)nc3ccccc23)C1 (stereo unspecified) | 23 | 103 | 101 | 11 | 113 | 104 | x | x | x | x | x | x | x
COC(=O)c1ccc(COC(=O)c2ccc(SC)cc2OC)cc1 | 6 | 99 | 99 | 12 | 99 | 96 | x | x | x | x | x | x | x
Cc1nc(Cl)c(Cl)n1CCOc1ccccc1 | -2 | 6.8* | -14* | x | -7.5* | u | x | 1 | 101 | 108 | 103 | 105 | 101
CC(=O)Nc1ccccc1C(=O)C(=O)Nc1ccc(C)c(C)c1 | 16 | 127 | 110 | 6 | 251*[activator] | 109 | 110* | -1 | 100 | 107 | 104 | 105 | 88
